Molecules are shown by their SMILES. Several values for one entry are separate records, joined by “and”; a condition that tells them apart may be missing. Equal entries are not always repeated. Results filed as inconclusive are left out. Entries that show only a call come without a potency. Some structures have more than one record in an assay (separate samples or runs), and their calls can disagree. Activity calls are given as the source filed them. Calls come from the whole dose curve; as a rule, active = well fitted inhibition curve with a large enough effect in the repeat runs; inconclusive = weak or mixed curves, or effect the other way; inactive = no such curve, though single readings can be large or run the other way.

In PubChem BioAssay (Tox21) one finds Potency data, which are given here for seven compounds.
Potency is the fitted concentration of half-maximal effect.

Chain of Androgen receptor (Homo sapiens) (P10275 whole entry, looked up): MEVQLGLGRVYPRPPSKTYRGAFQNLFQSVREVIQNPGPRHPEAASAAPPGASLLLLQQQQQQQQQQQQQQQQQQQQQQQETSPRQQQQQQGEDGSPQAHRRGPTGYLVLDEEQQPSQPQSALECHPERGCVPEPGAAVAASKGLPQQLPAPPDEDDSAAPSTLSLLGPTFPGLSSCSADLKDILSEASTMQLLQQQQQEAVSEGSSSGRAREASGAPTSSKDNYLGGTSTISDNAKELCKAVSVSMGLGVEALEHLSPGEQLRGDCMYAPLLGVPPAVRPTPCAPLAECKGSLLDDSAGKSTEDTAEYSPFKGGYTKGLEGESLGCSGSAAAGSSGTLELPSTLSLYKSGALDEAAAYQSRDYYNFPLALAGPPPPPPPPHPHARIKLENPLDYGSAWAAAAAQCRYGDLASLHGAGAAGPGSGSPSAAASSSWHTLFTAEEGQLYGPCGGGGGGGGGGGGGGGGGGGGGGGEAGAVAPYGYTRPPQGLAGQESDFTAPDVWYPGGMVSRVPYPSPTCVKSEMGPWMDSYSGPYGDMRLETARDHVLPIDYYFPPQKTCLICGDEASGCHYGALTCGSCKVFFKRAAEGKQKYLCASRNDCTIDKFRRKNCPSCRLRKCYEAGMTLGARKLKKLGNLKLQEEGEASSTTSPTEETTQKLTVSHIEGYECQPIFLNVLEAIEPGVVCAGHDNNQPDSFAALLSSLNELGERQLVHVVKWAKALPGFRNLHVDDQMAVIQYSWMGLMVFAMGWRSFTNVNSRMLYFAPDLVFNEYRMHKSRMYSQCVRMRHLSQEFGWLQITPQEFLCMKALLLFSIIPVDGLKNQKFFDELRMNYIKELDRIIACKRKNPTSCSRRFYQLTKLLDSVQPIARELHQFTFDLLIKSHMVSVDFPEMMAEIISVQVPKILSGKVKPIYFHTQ

The experiment has as its target Androgen receptor (Homo sapiens) (UniProt P10275). The experiment is described as follows: qHTS assay to identify small molecule antagonists of the androgen receptor (AR) signaling pathway using the MDA cell line (AID 743042; note: nearly all actives have a fitted effect of over 55% in size). As to conditions: MDA-kb2 AR-luc, MMTV luciferase, R1881 antagonist, 16 h; series mostly up to 70.3 µM. In outline:
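Antagonist mode: compounds plus R1881 agonist added to MDA-kb2 AR-luc cells, incubated 16 h at 37C. Luciferase reporter luminescence quantified, with multiplexed CellTiter-Fluor readout for cell viability.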
Background: qHTS replaces the single test concentration by a dilution series.
For the compound `CCOP(=O)(OCC)Oc1nc(Cl)c(Cl)cc1Cl`, the Potency entry is “inactive”.

Consider `CCCCCCCc1ccc(O)cc1`, for which the Potency result is “inactive”.

With `S=C=NCCc1ccccc1`, the Potency entry was “inactive”.

As for `CC1=C2C[C@H]3[C@@H](CC=C4C[C@@H](O)CC[C@@]43C)[C@@H]2CC[C@]12O[C@@H]1C[C@H](C)CN[C@H]1[C@H]2C`, the Potency result was “inactive”.

As for `CN(C)C(=S)SSC(=S)N(C)C`, the Potency result is “inactive and 170 nM (active) and 61.1 nM (active)”.

With `CCOP(=S)(OCC)Oc1cc(C)nc(N(CC)CC)n1`, the Potency result was “inactive”.

In the case of `C=CCOC(=O)c1ccccc1N`, the Potency result was “inactive”.
